We go through 39 molecules from PubChem BioAssay (Tox21).

Results filed as inconclusive are left out. Where a call stands in place of a potency, no number is given. Active and inactive are the calls of the source. Unless noted, calls come from the whole dose curve; as a rule, active = well fitted cell-killing curve with a large enough effect in the repeat runs; inconclusive = weak or mixed curves; inactive = no such curve, though single readings can be large or run the other way. Non-standard residues stand in square brackets, D forms with d. Residues, ends and D or L forms follow the SMILES beside them. pGlu = O=C1CC[C@@H](C(=O)O)N1; Thz = O=C(O)[C@@H]1CSCN1
Potency is the fitted concentration of half-maximal effect.

Androgen receptor (Homo sapiens), sequence (P10275 whole entry, looked up): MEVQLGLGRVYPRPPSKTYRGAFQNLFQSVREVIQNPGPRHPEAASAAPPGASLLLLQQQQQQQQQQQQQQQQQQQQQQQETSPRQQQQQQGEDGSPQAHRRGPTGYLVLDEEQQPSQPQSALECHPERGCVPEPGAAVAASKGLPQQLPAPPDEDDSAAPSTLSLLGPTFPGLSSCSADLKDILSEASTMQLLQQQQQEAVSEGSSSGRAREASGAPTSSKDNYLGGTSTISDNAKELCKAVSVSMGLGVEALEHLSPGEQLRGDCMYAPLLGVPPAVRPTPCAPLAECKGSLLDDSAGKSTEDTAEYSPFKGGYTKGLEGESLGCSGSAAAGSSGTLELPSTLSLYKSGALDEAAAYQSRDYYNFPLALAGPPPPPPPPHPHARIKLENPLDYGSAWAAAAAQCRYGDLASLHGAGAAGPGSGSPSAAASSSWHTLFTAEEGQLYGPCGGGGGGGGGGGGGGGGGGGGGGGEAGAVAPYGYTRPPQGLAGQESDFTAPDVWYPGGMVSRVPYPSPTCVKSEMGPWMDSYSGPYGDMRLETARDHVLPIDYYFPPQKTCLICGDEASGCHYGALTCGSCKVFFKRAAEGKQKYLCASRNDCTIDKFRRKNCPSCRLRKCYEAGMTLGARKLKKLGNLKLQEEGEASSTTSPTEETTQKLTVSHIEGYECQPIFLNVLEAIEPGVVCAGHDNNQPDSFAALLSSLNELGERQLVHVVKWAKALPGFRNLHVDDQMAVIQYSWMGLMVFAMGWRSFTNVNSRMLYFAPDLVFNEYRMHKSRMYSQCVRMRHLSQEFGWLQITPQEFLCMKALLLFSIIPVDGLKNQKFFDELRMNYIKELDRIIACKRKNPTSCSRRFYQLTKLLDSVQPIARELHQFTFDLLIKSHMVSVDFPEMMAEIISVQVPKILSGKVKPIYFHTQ

Tested on in one assay: not listed separately
The assay can be described thus: qHTS assay to identify small molecule antagonists of the androgen receptor (AR) signaling pathway - cell viability counter screen (AID 743033; note: nearly all actives have a fitted effect of over 45% in size). Conditions: AR-bla HEK293 viability, CellTiter-Glo luminescence, 16 h; series mostly up to 58.5 µM.
Regarding `CCCCCCCCCCCC(=O)OC[C@@H](O)C1OC[C@H](O)[C@H]1O` (some centres undefined), the Potency entry was “inactive”.

Regarding `CNc1cc(OC)c(C(=O)N[C@H]2CCN(Cc3ccccc3)[C@H]2C)cc1Cl`, the Potency entry was “inactive”.

As for `NCCCNCCCCNC(=O)C(O)NC(=O)CCCCCCN=C(N)N` (centres undefined), the Potency entry was “inactive”.

Consider `C=C[C@]1(C)C[C@@H](OC(=O)CSCCN(CC)CC)[C@]2(C)[C@H](C)CC[C@]3(CCC(=O)[C@H]32)[C@@H](C)[C@@H]1O`, for which the Potency entry is “inactive”.

`CC(O)[C@@H]1NC(=O)[C@H](Cc2ccccc2)NC(=O)[C@H](C(C)O)NC(=O)[C@H](CCCCN)NC(=O)[C@H](Cc2c[nH]c3ccccc23)NC(=O)[C@H](Cc2ccccc2)NC(=O)[C@H](Cc2ccccc2)NC(=O)[C@H](CC(N)=O)NC(=O)[C@H](CCCCN)NC(=O)[C@@H](NC(=O)CNC(=O)[C@H](C)N)CSSC[C@@H](C(=O)O)NC(=O)[C@H](CO)NC1=O` (some centres undefined): the Potency entry was “inactive”.

In the case of `O=C(CO)[C@@H](O)[C@H](O)[C@@H](O)C(=O)O`, the Potency entry is “inactive”.

With `O=C(O)[C@H]1/C(=C/CO)O[C@@H]2CC(=O)N21`, the Potency result was “inactive”.

For `NCCC(=O)[N-][C@@H](Cc1cnc[nH]1)C(=O)O.[Zn]`, the Potency entry is “inactive”.

`Cc1cc2nc3c(=O)[nH]c(=O)nc-3n(C[C@H](O)[C@H](O)[C@H](O)COP(=O)(O)OP(=O)(O)OC[C@H]3O[C@@H](n4cnc5c(N)ncnc54)[C@H](O)[C@@H]3O)c2cc1C`: the Potency entry was “inactive”.

In the case of `C[N@+]12CCCC[C@@H]1CCC(=C(c1cccs1)c1cccs1)C2`, the Potency result is “inactive”.

`CCCCC/C=C\C/C=C\C/C=C\CCCCC(=O)O`: the Potency result is “inactive”.

For the molecule `COc1ccc(/C=C/C(=O)OCCC(C)C)cc1`, the Potency result is “inactive”.

Turning to `CC(=O)[C@@]1(O)CC[C@H]2[C@@H]3C=C(Cl)C4=CC(=O)[C@@H]5C[C@@H]5[C@]4(C)[C@H]3CC[C@@]21C`, the Potency result is “inactive”.

Take `O=C1CC[C@@H](C(=O)N2CSC[C@H]2C(=O)O)N1` ([pGlu]-[Thz]-OH): the Potency entry is “inactive”.

For the molecule `CCCc1ccc(C(=O)O)cc1`, the Potency entry is “inactive”.

Take `CCOc1cc(-c2nccc3cc(OC)c(OC)cc23)cc(OCC)c1OCC`: the Potency result was “inactive”.

As to `CCCCCCCCCCCCCCCC(=O)O[C@@H]1[C@@H](O)[C@@H](O)[C@@H]([C@H](NC(=O)[C@@H]2C[C@@H](CCC)CN2C)[C@H](C)Cl)O[C@@H]1SC`, the Potency result is “inactive”.

On to `C[C@H]1C[C@H]2[C@@H]3CCC4=CC(=O)C=C[C@]4(C)[C@@]3(F)[C@@H](O)C[C@]2(C)[C@@]1(O)C(=O)CCl`, for which the Potency entry is “inactive”.

Take `CN=C1C=CC(=C(c2ccc(N(C)C)cc2)c2ccc(N(C)C)cc2)C=C1`: the Potency was 535 nM (active).

`CC(=O)O[C@H]1C(=O)[C@@]2(C)[C@H]([C@H](OC(=O)c3ccccc3)[C@]3(O)C[C@H](OC(=O)[C@H](O)[C@@H](NC(=O)c4ccccc4)c4ccccc4)C(C)=C1C3(C)C)[C@]1(OC(C)=O)CO[C@@H]1C[C@@H]2O`: the Potency was 952 nM (active).

As for `CC1(O)CCC(C(C)(C)O)CC1` (centres undefined), the Potency result was “inactive”.

With `CCOC(=O)COc1ccc2c(C)c(CCN(CC)CC)c(=O)oc2c1`, the Potency entry was “inactive”.

On to `N[C@H](CCC(=O)O)C(=O)O`, for which the Potency entry was “inactive”.

As to `CCN(CC)CCOc1ccccc1OC`, the Potency entry was “inactive”.

As for `CC(C)C[C@H](NC(=O)[C@@H](Cc1c[nH]c2ccccc12)NC(=O)[C@H](Cc1ccc(O)cc1)NC(=O)[C@H](CO)NC(=O)[C@H](Cc1c[nH]c2ccccc12)NC(=O)[C@H](Cc1cnc[nH]1)NC(=O)[C@@H]1CCC(=O)N1)C(=O)N[C@@H](CCCN=C(N)N)C(=O)N1CCC[C@@H]1C(=O)NCC(N)=O`, the Potency entry is “inactive”.

Turning to `CC1(C)S[C@@H]2[C@H](NC(=O)[C@H](N)c3ccccc3)C(=O)N2[C@H]1C(=O)OCOC(=O)[C@@H]1N2C(=O)C[C@H]2S(=O)(=O)C1(C)C`, the Potency entry was “inactive”.

Regarding `CCN(CC)c1ccc(C(=C2C=CC(=[N+](CC)CC)C=C2)c2ccccc2)cc1`, the Potency was 2390 nM (active).

For `C=CC1=C(C)C2=CC3=NC(=C(CC(=O)[O-])C4=NC(=C(C)C4=C([O-])[O-])C=c4[n-]c(c(C)c4CC)=CC1=N2)C(CCC(=O)[O-])C3C.[Cu+2].[Na+].[Na+].[Na+]` (centres undefined), the Potency entry was “inactive”.

With `COc1ccc(CCNC[C@H](O)c2ccc(O)cc2)cc1OC`, the Potency entry is “inactive”.

Consider `Cc1cc(C(=O)NNCc2ccccc2)no1`, for which the Potency entry is “inactive”.

As for `NC[C@@H]1O[C@H](O[C@H]2[C@@H](O)[C@H](O[C@@H]3[C@@H](O)[C@H](N)C[C@H](N)[C@H]3O[C@H]3O[C@H](CN)[C@@H](O)[C@H](O)[C@H]3N)O[C@@H]2CO)[C@H](N)[C@@H](O)[C@@H]1O`, the Potency entry was “inactive”.

In the next assay the target is Androgen receptor (Homo sapiens) (UniProt P10275). The assay can be described thus: qHTS assay to identify small molecule antagonists of the androgen receptor (AR) signaling pathway (AID 743035; active = well fitted inhibition curve with a large enough effect in the signal ratio in the repeat runs, not every such curve was filed as active; the % refers to the signal ratio). The note with it: HEK293 AR-UAS-bla, R1881-stimulated, beta-lactamase FRET, 16 h; series mostly up to 58.5 µM. Put shortly:
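Antagonist mode: AR-bla HEK293 cells co-treated with test compounds and agonist R1881 for 16 h at 37C, 5% CO2. Beta-lactamase activity read as FRET fluorescence after 2 h room-temperature substrate loading.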
For orientation: Quantitative high-throughput screening tests each substance at several concentrations.
Regarding `CN(C)c1ccc(C(=C2C=CC(=[N+](C)C)C=C2)c2c(O)c(S(=O)(=O)[O-])cc3cc(S(=O)(=O)O)ccc23)cc1`, the Potency entry was “inactive”.

As for `O=C(O)c1cccc(/C=C2/C[C@@H]3[C@@H](/C=C/[C@@H](O)C4CCCCC4)[C@H](O)C[C@@H]3O2)c1`, the Potency entry is “inactive”.

Turning to `CN(C)CCCN1c2ccccc2C(C)(C)c2ccccc21`, the Potency entry was “inactive”.

For `OCCN1CCN(CC/C=C2/c3ccccc3Sc3ccc(Cl)cc32)CC1`, the Potency result was “inactive”.

Regarding `CCC(Cc1c(I)cc(I)c(O)c1I)C(=O)O` (centres undefined), the Potency entry was “inactive”.

In the case of `C=C[C@]1(C)C[C@@H](OC(=O)CSC(C)(C)CNC(=O)[C@H](N)C(C)C)[C@]2(C)[C@H](C)CC[C@]3(CCC(=O)[C@H]32)[C@@H](C)[C@@H]1O`, the Potency is 23900 nM (active).

As to `CCCCCCCCCCCCCC[n+]1ccc(C)cc1`, the Potency was 9520 nM (active).

Regarding `[O]=[Bi][O][Bi]=[O]`, the Potency entry was “inactive”.
